# CYP2C19 inhib = blockers of cytochrome P450 2C19 activity – biochemical, luminescence, ADME assay, primary screen | P33261 | CYP2C19 Supersomes, luciferin-H EGE luminescence, 30 min | inhibition, % at 5 µM | actives 21% (n = 96,000) | AID 778, 2007;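 active means CYP2C19 inhibition above a set limit at 5 µM in the primary screen, cut at about 50% in these data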;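 further: plate controls were negative control wells for no effect and 2.5 mM tranylcypromine positive control for full effect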
# CYP2C9 activ = human CYP2C9 activators, primary screen, biochemical, luminescence | recombinant CYP2C9, luciferin-H conversion; hits give high values; factor 1 = untreated enzyme, 0 = blocked | actives 1.4% (n = 96,000) | activation factor at 5 µM;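 active means activation factor of 2 or more for CYP2C9 at a 5 µM dose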;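 further: 0 = sulfaphenazole-blocked wells and 1 = vehicle-only wells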
# Target sequence (P11712 whole entry, looked up): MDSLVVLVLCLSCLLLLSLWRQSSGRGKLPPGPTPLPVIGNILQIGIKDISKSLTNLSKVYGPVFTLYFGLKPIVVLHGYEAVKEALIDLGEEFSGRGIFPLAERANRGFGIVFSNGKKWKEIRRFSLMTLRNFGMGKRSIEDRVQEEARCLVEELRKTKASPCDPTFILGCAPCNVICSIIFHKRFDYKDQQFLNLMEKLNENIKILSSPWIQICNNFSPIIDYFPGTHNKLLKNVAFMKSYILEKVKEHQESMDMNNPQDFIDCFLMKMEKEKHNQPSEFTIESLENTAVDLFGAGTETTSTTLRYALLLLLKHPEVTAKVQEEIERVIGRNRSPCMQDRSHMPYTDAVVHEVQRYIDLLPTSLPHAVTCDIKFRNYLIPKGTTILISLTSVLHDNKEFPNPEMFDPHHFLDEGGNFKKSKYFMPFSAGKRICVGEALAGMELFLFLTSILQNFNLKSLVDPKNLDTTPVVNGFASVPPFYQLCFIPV
# PLAP act = PLAP enzyme activators, biochemical, luminescence, HTS | purified PLAP enzyme, luminescent substrate read-out; hits give high values | Alkaline phosphatase, placental type (Homo sapiens), P05187 | actives 1.2% (n = 96,000) | AID 696, 2007 | activation fold at 20 µM; in the data active means activation fold above about 2
# CYP2C9 inhib = blockers of cytochrome P450 2C9 activity – biochemical, luminescence, ADME assay, primary screen. CYP2C9 Supersomes, luciferin-H conversion. actives 20% (n = 96,000). P11712. inhibition, % at 5 µM. AID 777, 2007;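 active means blocking of liver enzyme CYP2C9 beyond about 50% at 5 µM, limit read from the data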
# CYP2C19 activ = human CYP2C19 activators, primary screen, biochemical, luminescence; Cytochrome P450 2C19 (Homo sapiens), P33261; AID 1025, 2008; activation factor at 5 µM; 96,000 tested, under 10 active; recombinant CYP2C19, luciferin-H EGE luminescence; hits give high values; 0 = fully inhibited enzyme, 1 = untreated enzyme;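 active means activation factor of at least 2 at 5 µM in the primary screen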;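 further: 0 = wells with 2.5 mM tranylcypromine and 1 = vehicle-only wells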
# * = called active by the depositor. A selection: hits, their analogues and other compounds. The true share with any hit is near 31%.
SMILES,CYP2C19 inhib,CYP2C9 activ,PLAP act,CYP2C9 inhib,CYP2C19 activ
O=C(CN1CCN(c2ncccn2)CC1)NCCC1=CCCCC1,53.5*,0.1,1.3,94.4*,0.5
N#Cc1c2c(c(NCc3cccnc3)n3c1nc1ccccc13)CCC2,-3.2,0.7,0.8,33.6,1
Cc1ccc(NC(=O)CCn2cccc2)cc1C,85.4*,0.9,0.9,9.2,0.1
CC(=O)Nc1nonc1-c1nc2ccccc2n1CC1CC1,19.2,0.6,0.9,39.8,0.8
COc1ccc(OC)c(S(=O)(=O)Nc2ccccc2C)c1,86.9*,0.8,0.9,22.6,0.1
Cc1cc(C(C)(C)C)oc1C(=O)Nc1ccc(CC(=O)O)cc1,-2.7,1,1.2,1.0,1
Cc1ccc(OCCCC(=O)Nc2nccs2)cc1,53.9*,0.5,0.9,54.7*,0.5
CCn1nnnc1-c1ccc(OC)c(S(=O)(=O)N2CCCCC2)c1,-0.6,0.8,1,22.5,1
CCOc1ccc(-n2c(=O)c3c4c(sc3n(CC(=O)NCc3ccco3)c2=O)CCC4)cc1,2.0,0.8,1.2,18.3,1
N=C1C(c2nc(-c3ccc(F)cc3)cs2)=C(O)CN1Cc1ccc(Cl)cc1,45.4,0.5,1.1,53.1*,0.5
COCCn1c(SCC(=O)c2ccc3c(c2)OCCO3)nnc1C(C)C,20.9,1,1.1,-1.4,0.8
CCCOc1ccc(C(=O)N2CCCc3ccccc32)cc1,93.1*,0.3,1.2,69.1*,0.1
COc1ccc(-c2nn(-c3ccccc3)cc2C#N)cc1,3.3,0.9,0.7,12.2,1
CCOC(=O)c1c(NC(=O)C(C)N2CCN(C(=O)c3ccco3)CC2)sc2c1CCCC2 (stereo not drawn),77.2*,0,1.9,100.3*,0.2
CC(C)c1ccc(CNC(=O)CSCC(=O)Nc2ccc3ccccc3c2)cc1,-8.9,1,1.1,3.6,1.1
O=c1[nH]c(=O)n(Cc2ccco2)c2c1C(C(F)(F)F)(C(F)(F)F)N=C(CCc1ccccc1)N2,22.0,0.3,1.1,67.9*,0.8
Cc1ccc(SC/C(O)=C(\C#N)c2nc3ccccc3n2C)cc1,30.3,0.5,0.9,50.0*,0.7
COc1ccc(OC)c(S(=O)(=O)Nc2cnc3ccccc3c2)c1,73.0*,0.8,1.1,24.3,0.3
COc1ccccc1OCCCOc1ccc([N+](=O)[O-])cc1Cl,43.8,0.7,1,27.5,0.6
Cc1cccn2c(=O)c(C=Nc3c(C)n(C)n(-c4ccccc4)c3=O)c(N3CCCC3)nc12,11.4,0.8,1.6,15.2,0.9
COc1ccc(S(=O)(=O)N2CCC(C(=O)NCCC3=CCCCC3)CC2)cc1OC,49.7,1,1.6,-4.4,0.5
COc1cc(C(=O)NCc2ccc3c(c2)OCO3)ccc1OCc1c(C)noc1C,4.6,0.6,1,37.9,1
CCOC(=O)N1CCN(C(=O)c2ccccc2NC(=O)COc2ccccc2C)CC1,65.3*,0.4,1.2,56.4*,0.3
COc1ccc(CNC(=O)c2cccc(N3CCCC3=O)c2)cc1,71.6*,0.3,0.9,71.4*,0.3
Cc1nc2nc3c(cn2n1)C(=O)CC(C)(C)C3,7.5,1.4,0.9,-36.4,0.9
SMILES,CYP2C19 inhib,CYP2C9 activ,PLAP act,CYP2C9 inhib,CYP2C19 activ
CCCCCn1c2nc3ccccc3nc2c2c(=O)n(CC3CCCO3)c(C)nc21 (stereo not drawn),13.0,0.3,1.6,74.4*,0.9
O=C(NCCCN1CCN(c2ccc(F)cc2)CC1)c1cccc(N2CCCC2=O)c1,80.2*,0.7,1.5,28.5,0.2
COC(=O)C(C(=O)Nc1ccc(OC)cc1)C1CCCCCC1 (stereo not drawn),91.7*,0.3,0.9,69.2*,0.1
Cc1occc1C(=O)N1CCN(Cc2ccccc2)CC1,89.7*,0.7,1.3,32.8,0.1
CSc1nsc(/C=C/Nc2cccc(Cl)c2)c1C#N,20.0,0.3,1.1,65.4*,0.8
CC(=O)c1sc(NC(=O)c2cc3c(C)nn(-c4ccccc4)c3s2)nc1C,2.5,0.9,0.9,8.0,1
Cc1nc2[nH]c(=O)c3c(n2n1)NC1=C(C(=O)CC(C)(C)C1)C3c1ccccc1 (stereo not drawn),-0.1,0.3,1.1,67.3*,1
